From the supplement of paper PMC6411743
± gives the standard deviation of the averaged measurements. The full data set covers some 5,400 targets. This sample favours those with the largest changes.

Target: T1, NUFIP2 (UniProt Q7Z417)
T1 sequence (whole entry): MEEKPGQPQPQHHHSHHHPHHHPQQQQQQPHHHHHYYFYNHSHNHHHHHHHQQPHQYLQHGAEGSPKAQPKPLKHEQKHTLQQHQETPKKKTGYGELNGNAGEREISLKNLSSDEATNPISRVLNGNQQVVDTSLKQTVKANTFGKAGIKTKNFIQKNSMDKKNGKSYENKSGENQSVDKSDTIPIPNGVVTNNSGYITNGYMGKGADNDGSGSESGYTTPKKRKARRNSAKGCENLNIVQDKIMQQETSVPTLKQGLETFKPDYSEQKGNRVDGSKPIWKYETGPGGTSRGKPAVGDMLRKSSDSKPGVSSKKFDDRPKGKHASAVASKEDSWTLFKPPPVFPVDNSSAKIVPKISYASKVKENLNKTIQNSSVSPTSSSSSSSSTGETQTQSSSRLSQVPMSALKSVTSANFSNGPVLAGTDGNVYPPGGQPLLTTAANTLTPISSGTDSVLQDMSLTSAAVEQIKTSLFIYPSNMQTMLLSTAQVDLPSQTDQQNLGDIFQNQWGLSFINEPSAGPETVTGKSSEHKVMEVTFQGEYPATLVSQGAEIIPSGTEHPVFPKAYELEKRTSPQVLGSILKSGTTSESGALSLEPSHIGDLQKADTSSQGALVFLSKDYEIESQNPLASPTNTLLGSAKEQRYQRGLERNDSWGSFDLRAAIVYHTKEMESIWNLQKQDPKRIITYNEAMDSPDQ
Test: NP40-soluble protein abundance relative to vehicle (solubility fold change) (ratio); higher = more soluble protein in presence of GTP
Experimental: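 Solubility proteome profiling in Jurkat crude lysate. Lysate was treated with Mg-GTP (0.1-10 mM) for 10 min at room temperature and 3 min at 37 °C, then solubilised with 0.8% NP40 and benzonase, followed by ultracentrifugation. Proteins were quantified by TMT10 LC-MS/MS; the value is the NP40-soluble abundance relative to the NP40-processed vehicle, from 3 independent experiments.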

`Nc1nc2c(ncn2[C@@H]2O[C@H](COP(=O)(O)OP(=O)(O)OP(=O)(O)O)[C@@H](O)[C@H]2O)c(=O)[nH]1` [guanosine triphosphate] gave an NP40-soluble protein abundance (concentration: 0.1mM) of 0.964 ± 0.079, an NP40-soluble protein abundance (concentration: 0.5mM) of 0.977 ± 0.14 and an NP40-soluble protein abundance (concentration: 1mM) of 1.06 ± 0.12. For the same compound, the NP40-soluble protein abundance (concentration: 2mM) was 1.07 ± 0.15, the NP40-soluble protein abundance (concentration: 4mM) was 1.17 ± 0.15 and the NP40-soluble protein abundance (concentration: 6mM) was 1.21 ± 0.15. It also gave an NP40-soluble protein abundance (concentration: 8mM) of 1.28 ± 0.089 and an NP40-soluble protein abundance (concentration: 10mM) of 1.34 ± 0.13.
